Rows were chosen to be rich in hits. Some 0.93% of all compounds tested hit in one or more screens of this group.
TRHR enhancer: allosterically enhances the human TRH receptor | AID 493056 | TRHR cells, fluo-8 calcium fluorescence, EC20 TRH enhancement | enhancement, % at 2 µM | 360,000 tested, 0.66% active | P34981; in the data active = enhancement above about 30%; note: 0% is about no effect
Target sequence (P34981 whole entry, looked up): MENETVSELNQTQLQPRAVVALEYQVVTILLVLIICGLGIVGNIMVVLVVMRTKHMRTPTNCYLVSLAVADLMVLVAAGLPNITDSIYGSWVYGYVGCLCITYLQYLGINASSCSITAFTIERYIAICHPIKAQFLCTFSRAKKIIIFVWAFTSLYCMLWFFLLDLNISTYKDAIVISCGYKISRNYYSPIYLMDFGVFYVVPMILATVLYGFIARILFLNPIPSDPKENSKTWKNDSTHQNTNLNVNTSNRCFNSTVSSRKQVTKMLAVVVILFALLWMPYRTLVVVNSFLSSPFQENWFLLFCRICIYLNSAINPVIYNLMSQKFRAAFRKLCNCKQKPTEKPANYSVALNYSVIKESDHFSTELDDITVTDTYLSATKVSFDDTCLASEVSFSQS
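Enhancer read-out: after compound pinning and an initial kinetic agonist-mode read, an EC20 of TRH (10 nM final) was injected and fluo-8 calcium signal (Ex 480/Em 530) followed at 1 s/cycle for 100 cycles in TRHR-expressing cells.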
TRPML1 inh: human mucolipin-1 channel inhibition; Q9GZU1; TRPML1-inducible cells, Ca2+ dye fluorescence, FDSS; hits give low values; inhibition of EC80 agonist-evoked calcium signal; activity change, negative = inhibition, % (concentration not given with the values); 390,000 tested, 0.02% active; AID 624415; in the data active = activity change below about -50%;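 note: stimulus is agonist 54-4 at its EC80 concentration; % is set by controls: 0 for no effect and ±100 for the full control effect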
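Calcium fluorescence in TRPML1-DL cells induced overnight with Tet: a 110 s read after compound pin addition, then a 110 s antagonist read after challenge with 54-4 at 4 uM final (EC80).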
TRPML1 agonist: human mucolipin-1 channel agonism | TRPML1-expressing cells, Ca2+ dye fluorescence, FDSS | activation, % (test concentration not listed) | 410,000 tested, 0.12% active; in the data active = activation above about 50%; note: 0% is about no effect
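Agonist activity was taken from a 110 s kinetic Ca2+ dye read on the FDSS after pinning compounds onto TRPML1-DL cells. The cells were seeded at 1,500/well with Tet inducer, incubated about 16 h, then dye-loaded at room temperature.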
PTHR1 agonist: PTHR1 (human) receptor agonism. HEK293 GP2 PTHR1 cells, GloSensor cAMP luminescence, 1 h. Potency, µM (doses to about 115 µM), inactives show top-dose activation, most hits filed as activators. 410,000 tested, 0.075% active. AID 743266; note: potency is the fitted concentration of half-maximal effect; nearly all actives have a fitted effect of over 55% in size
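HEK-293-derived GP2 cells expressing PTHR1 and a GloSensor cAMP reporter, 3,000/well, plated overnight, given luciferin plus IBMX (each 0.5 mM as added) for 1 h at 37 °C, then compound for 1 h at 37 °C. Luminescence was read after 15 min at room temperature.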
TRHR ag: activates the human TRH receptor | 360,000 tested, 0.18% active | TRHR cells, calcium flux fluo-8, FDSS agonist mode | activation, % at 2 µM | P34981; in the data active = activation above about 30%; note: 0% is about no effect
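In this calcium-flux screen, cells bearing human TRHR are dye-loaded with fluo-8, baselined for 10 cycles, then exposed to library compounds; positive kinetic calcium responses during the agonist phase mark hits, with TRH as control.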
GLP1R cytotox: cytotoxic in the GLP-1 receptor inverse agonist counter-screen. HEK293 cAMP-luciferase reporter cells, luminescence, 24 h. Potency, µM (series often up to 38.3 µM), without a hit: at the highest dose activity change, negative = inhibition, usual class: inhibitors. 410,000 tested, 0.13% active. AID 624418;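 note: loss of luciferase light is scored as toxicity; potency is the fitted concentration of half-maximal effect; % is set by controls: 0 for no effect and ±100 for the full control effect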
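A 23 nL compound transfer followed 12 hours of cell culture at 37 deg C; exposure then lasted 24 hr. Luciferase assay detection reagent was dispensed and plates read for luminescence after a 12 min room-temperature wait.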
* hit, by the source's call; i = inactive; u = inconclusive; x = no result shown; [ ] = another dose, or the depositor's remark. Unless noted, calls come from the whole dose curve; as a rule, active = well fitted curve in the direction sought with a large enough effect; inconclusive = small, poorly fitted or top-dose-only effect, or another doubt; inactive = no such curve, though single readings can be large; an effect the other way counts as inactive or inconclusive.

SMILES | TRHR enhancer | TRPML1 inh | TRPML1 agonist | PTHR1 agonist | TRHR ag | GLP1R cytotox
O=[S+]([O-])(c1ccc2c(c1)OCCO2)N1CCN([S+](=O)([O-])c2ccc(F)cc2Br)CC1 | -3 | x | x | x | 0 | x
Cc1cc(N2CCN(c3ccc(C(F)(F)F)cc3[N+](=O)[O-])CC2)c2ccccc2n1 | 35* | -4 | -1 | -49% | 0 | u
Cc1ccccc1CC(=O)NC1CCCCCC1 | -2 | -54* | 1 | -95% | 0 | 2%
Cc1cc2c(cc1C)NC(CC(=O)Nc1cccc(Cl)c1)C(=O)N2 (centres undefined) | 43* | 1 | 2 | 19% | 2 | -20%
COc1ccc(S(=O)(=O)N2CCC(C(=O)Nc3ccc(Oc4ccccc4)cc3)CC2)cc1OC | 32* | 24 | -1 | -40% | 0 | -17%
Cc1ccc(CCNC(=O)CN(C)S(=O)(=O)c2ccc3c(c2)c(=O)n(C)c(=O)n3C)cc1 | 40* | 1 | -1 | -3% | 0 | 6%
O=C(CCCN1C(=O)c2ccccc2C1=O)N1CCOCC1 | 33* | 17 | 0 | i | 0 | -1%
Cc1cc(C)nc(N/N=C/c2ccccc2OCc2cccc(Br)c2)n1 | 4 | -20 | 4 | -94% | 0 | 4µM*
CC(C)c1cc2c(s1)c1cnn(Cc3ccccc3F)c(=O)c1n2C | -2 | x | x | x | 0 | x
CCOC(=O)C[C@H]1c2cc(F)ccc2S(=O)(=O)N1Cc1cc(OC)c(OC)c(OC)c1 | x | x | -1 | x | x | x
Cc1sc2ccccc2[n+]1CCCCBr | x | x | 0 | x | x | x
COc1ccc(C(C)=O)cc1COc1ccccc1[N+](=O)[O-] | -1 | 26 | 1 | -23% | -1 | -22%
Cc1ccccc1Nc1nc(N)nc(-c2oc3ccccc3c2C)n1 | 35* | -6 | 1 | i | -1 | u
Cc1nnc(N2CCC(C(=O)NC3CCCCC3)CC2)c2nn(-c3ccccc3)c(C)c12 | 0 | -58* | 2 | 5% | -1 | -5%
O=C1CCN(CCc2ccccc2)CCN1C(CSc1ccc(Br)cc1)Cc1ccccc1 (centres undefined) | x | 18 | 1 | x | x | x
Nc1cc(-c2ccccc2)c[nH]c1=O | 1 | x | x | x | 1 | x
Cc1ccc2nc(/C(C#N)=C\c3ccc([N+](=O)[O-])o3)[nH]c2c1 | -4 | u | 14 | -2%[57.5 µM] | 22 | 2%
O=C(CC1Sc2ncnn2C1=O)Nc1ccccc1 (centres undefined) | 30* | -2 | 0 | i | -1 | 2%
CC(=O)Nc1cccc2c1C(=O)N(c1ccccc1C)C2=O | -1 | 6 | 1 | i | 0 | -3%
O=C(O)c1cccc(-c2ccc(/C=N/Nc3ccc([N+](=O)[O-])cc3)o2)c1 | 14 | -3 | u | -6% | 70* | u
CNC(=O)C1(C(F)(F)F)CC(CCCO)CCCO1 (centres undefined) | x | 0 | 0 | x | x | x
CSC(=S)N/N=C/c1ccc(Br)cc1 | 0 | 14 | 0 | -9% | 0 | 11µM*
O=C(COc1ccc(Cl)cc1Cl)NCC(=O)N/N=C/c1c[nH]c2ccccc12 | 35* | -4 | 0 | -17% | 0 | -10%
N#CC[n+]1cccc(Br)c1 | x | x | 1 | x | x | x
NC(=O)c1c(NC(=O)c2ccccc2Cl)sc2c1CCC2 | 36* | -6 | 0 | -24% | 0 | -21%
COc1ccc(NC(=O)c2cc3ccccc3o2)cn1 | 41* | 5 | 1 | -35% | 0 | -3%
O=C(c1ccc2c(c1)OCO2)N1CCC2(CC1)Oc1ccc(Cl)cc1C(=O)C21CC(c2ccccc2)=NO1 (centres undefined) | -2 | 42 | 0 | -21% | 1 | 4.5µM*
CC(C)(C)C1CCC(OCC(O)CN2CCN(Cc3ccccc3)CC2)CC1 (centres undefined) | 32* | 19 | 1 | -36% | 0 | u
